# Sampled rows, rich in hits. Any-hit rate of the full collection: about 3.3%.
# FGF22 binding: binders of human FGF22 protein, primary screen, FGF22 synaptogenesis inhibitor project, biophysical, thermal shift, single point. Fibroblast growth factor 22 (Homo sapiens), Q9HCT0. actives 1.5% (n = 340,000). activity (Tm shift, normalised), % at 9.99 µM. recombinant FGF22 thermal shift, SYPRO orange fluorescence; percent of sucrose octasulfate shift, DMSO zero;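 active means mean Tm shift, scaled 0 neutral to 100 positive control, at about 1.3% or above, every replicate too, limit read from the data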
# Target sequence (Q9HCT0 whole entry, looked up): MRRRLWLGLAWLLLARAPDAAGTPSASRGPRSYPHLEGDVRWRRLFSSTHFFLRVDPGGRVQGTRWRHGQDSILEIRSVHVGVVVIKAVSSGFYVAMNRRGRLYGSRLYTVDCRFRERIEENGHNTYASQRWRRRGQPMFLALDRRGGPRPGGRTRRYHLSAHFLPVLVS
# SIRT5 inh: SIRT5 desuccinylase inhibitors, primary screen, biochemical, fluorescence imaging, single point, set 5. AID 652115, 2013. inhibition, % at 15 µM. NAD-dependent protein deacylase sirtuin-5, mitochondrial (Homo sapiens), Q9NXA8. Purified SirT5, succinyl-peptide AMC, trypsin-coupled fluorescence. actives 1.1% (n = 330,000); in the data active means inhibition above about 15%
# CASP6 VEID inh: human caspase-6 inhibitors, primary screen, biochemical, VEID-R110 fluorescence, single point, set 2 | purified caspase-6, Z-VEID-R110 cleavage fluorescence | AID 686996, 2013 | actives 0.53% (n = 350,000) | inhibition, % at 12.5 µM;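 active means mean inhibition across replicates at least about 35%, with every replicate also reaching that limit, limit read from the data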
# Target sequence (P55212 24-179 limits assumed): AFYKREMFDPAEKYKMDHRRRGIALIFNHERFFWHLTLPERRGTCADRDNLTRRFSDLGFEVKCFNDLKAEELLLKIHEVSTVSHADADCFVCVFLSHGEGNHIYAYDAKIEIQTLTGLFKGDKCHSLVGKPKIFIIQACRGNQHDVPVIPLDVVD
# Target sequence (P55212 194-293 limits assumed): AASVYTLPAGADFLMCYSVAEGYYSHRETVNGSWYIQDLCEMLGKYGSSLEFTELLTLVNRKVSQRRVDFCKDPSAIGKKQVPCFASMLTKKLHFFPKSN
# GSIS activator: GLuc luminescence reporter in INS-1E cells, primary screen for activators of glucose-dependent secretion of insulin. INS-1E GLuc reporter insulin secretion, 2-3 h. activation, % at 16.6 µM. actives 0.61% (n = 370,000). AID 743287, 2014;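 active means lowest replicate activation of at least 40%, so every replicate reaches that level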
# ERAP1 inh: human ERAP1 aminopeptidase inhibitors, primary screen, biochemical, single point, plate reader | inhibition, % at 10.7 µM | AID 652197, 2013 | recombinant ERAP1, Leu-AMC fluorescence, 60 min | actives 0.15% (n = 340,000) | Endoplasmic reticulum aminopeptidase 1 (Homo sapiens), Q9NZ08;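 active means mean replicate inhibition of at least 30%, or all replicates individually reaching that 30% level; inactive means mean below 30% and not every replicate reaching it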
# A number is an active result; - = inactive; . = no result shown.
SMILES,FGF22 binding,SIRT5 inh,CASP6 VEID inh,GSIS activator,ERAP1 inh
COc1ccc(CC(=O)Nc2ccc(C(C)=O)cc2)cc1,-,-,-,-,-
Cc1cc(NC(=O)CSc2nnc3ccc(-c4ccccc4)nn23)no1,-,25.6,-,.,-
CC(C)NC(=O)Nc1ccc2c(c1)C(=O)N([C@H](C)CO)C[C@H](C)[C@@H](CN(C)C(=O)Nc1ccc3c(c1)OCO3)OCCCC[C@@H](C)O2,-,-,-,-,-
O=C(Cc1cccs1)N/N=C/C=C/c1ccco1,-,-,37.7,.,-
COc1ccc(NC(=O)Nc2ccc3c(c2)C(=O)N([C@@H](C)CO)C[C@H](C)[C@@H](CN(C)Cc2ccccc2)OCCCC[C@H](C)O3)cc1,-,20,-,-,-
CCOC(=O)C1=C(COC(=O)/C=C/c2ccco2)NC(=O)NC1C (configuration not stated),-,-,61,-,-
CCOC(=O)C1=CCN(S(=O)(=O)c2ccc(Br)cc2)C1c1cccc(C)c1 (configuration not stated),-,.,-,-,-
CCC(=O)N[C@@H]1C=C[C@@H](CC(=O)OC)O[C@@H]1CO,-,-,-,-,-
CC(=O)NCc1ccc(C(=O)CN2C(=O)NC3(CCCCC3C)C2=O)s1 (configuration not stated),-,15,-,-,-
C[C@H]1CN([C@@H](C)CO)C(=O)c2cc(NC(=O)C3CC3)ccc2O[C@@H]1CN(C)C(=O)Nc1ccccc1,-,-,-,-,-
Cc1cccc(C)c1OCC(C)N (configuration not stated),-,-,-,-,-
COC(=O)c1ccc(COc2ccccc2/C=C(\C#N)C(=O)Nc2ccc(C)cc2C)cc1,-,-,-,-,37
O=C(NCc1ccccc1)C1CCN(S(=O)(=O)N2CCOCC2)CC1,.,.,.,-,.
O=C1N/C(=C/c2cccn2-c2ccccc2)C(=O)N1Cc1ccccc1F,.,.,.,-,.
C/C=C/c1ccc2c(c1)O[C@@H](CN(C)C(=O)Nc1ccc(C(F)(F)F)cc1)[C@@H](C)CN([C@H](C)CO)S2(=O)=O,1.4,-,-,-,-
COC(=O)C[C@H]1CC[C@H](NC(=O)Nc2ccc(C(F)(F)F)cc2)[C@@H](CO)O1,-,-,-,-,-
CCOC(=O)C(NC(=O)c1ccccc1)(OCc1ccccc1)C(F)(F)F (configuration not stated),-,-,-,-,-
Cc1c(-c2ccc(OCCN3CCOCC3)cc2)c(=O)oc2ccc3ccccc3c12,-,19,-,-,-
NC(=O)NC(CC(=O)NCCCc1ccccc1)c1ccccc1Cl (configuration not stated),43,-,-,-,-
O=C(Cn1c(-c2ccccc2)c[n+]2ccsc12)c1ccc([N+](=O)[O-])cc1,42.9,-,-,-,-
CCCNC(=O)N1CC2(CN(C(=O)CC)C2)c2c(n(C)c3cc(OC)ccc23)[C@@H]1CO,-,-,-,-,-
CC(C)(C)CC(C)(C)SSc1n[nH]c(=S)s1,-,-,37,-,-
CCS(=O)(=O)N1N=C(c2cccc(NS(C)(=O)=O)c2)CC1c1ccccc1 (configuration not stated),-,-,-,-,-
O=C(C[C@H]1CC[C@@H]2NC[C@@H](O)COC[C@H]2O1)Nc1ccccc1,-,-,-,-,-
CCOc1ccc2c(c1)C(NC(C)=O)C(=O)N2CCN1CCOCC1 (configuration not stated),-,-,55.1,-,-
SMILES,FGF22 binding,SIRT5 inh,CASP6 VEID inh,GSIS activator,ERAP1 inh
Cc1ccc(S(=O)(=O)N2C[C@H]3[C@H]4C(=O)N(c5ccccc5)C(=O)[C@H]4C[C@H](OC(=O)NCc4ccccc4)[C@@]3(O)C2)cc1,43,22,-,-,-
C[C@H]1CN([C@@H](C)CO)C(=O)c2cccc(NC(=O)Nc3ccc(F)cc3)c2O[C@H]1CN(C)C(=O)Nc1ccc2c(c1)OCO2,-,-,-,-,-
CN(CCO)c1nc(NCc2ccccc2)c2cnn(C)c2n1,-,-,-,41,-
CCn1cc(C(=O)OC)c(=O)c2cc(S(=O)(=O)N(C)C3CCCCC3)ccc21,-,27,-,-,-
CO[C@H]1CN(C)C(=O)c2ccc(NS(=O)(=O)CC(F)(F)F)cc2OC[C@H](C)N(C(=O)c2ccc3c(c2)OCO3)C[C@H]1C,.,-,.,-,.
COc1cccc(-c2ccc3n(c2=O)C[C@@H]2[C@@H](CO)[C@H](C(=O)NCC4CC4)[C@H]3N2S(C)(=O)=O)c1,-,-,-,-,-
COc1ccccc1S(=O)(=O)N(C)C[C@@H]1Oc2cc(C#CCC(C)C)ccc2S(=O)(=O)N([C@@H](C)CO)C[C@@H]1C,.,28,-,-,-
Cc1noc(C)c1NC(=O)N[C@H]1CC[C@H](CC(=O)N2CCN(C)CC2)O[C@H]1CO,-,-,-,-,-
CCC1CCCCN1C(=O)CCc1nnc(Cc2c[nH]c3ccccc23)o1 (configuration not stated),-,-,-,-,-
COc1ccc(CN2C[C@H](O)COC[C@@H]3O[C@@H](CC(=O)N4CCc5ccccc5C4)CC[C@H]32)cc1,-,-,-,-,-
Cc1ccc(S(=O)(=O)Nc2nc(C)cc(NN)n2)cc1,-,-,-,46,-
C[C@H]1CN([C@@H](C)CO)C(=O)c2c(c3ccccc3n2C)-c2ccccc2CO[C@H]1CN(C)Cc1cccc2c1OCCCO2,-,21,-,-,-
CCCNC(=O)C[C@@H]1CC[C@@H]2[C@H](COc3ccc(NC(=O)CCC)cc3C(=O)N2C)O1,-,-,-,-,-
COc1cc(C)c(C)cc1S(=O)(=O)N1CCCCC1c1cccnc1 (configuration not stated),.,.,.,57.1,.
CCCNC(=O)C1(C)CCCN(C(=O)C2(c3ccc(Cl)cc3)CCCC2)C1 (configuration not stated),-,30,-,-,-
COc1cc(N2CCCC2)ccc1C=O,44.1,-,-,-,-
Cc1cc(C)cc(C(=O)N[C@@H](C)C(=O)N2CCC3(CC2)NCCc2[nH]cnc23)c1,43.4,-,-,-,-
O=C(NN=Cc1ccccc1Cl)c1cccc2ccccc12,-,.,-,80,-
Cc1noc(C)c1S(=O)(=O)Nc1ccc2c(c1)C(=O)N([C@@H](C)CO)C[C@@H](C)[C@@H](CN(C)S(=O)(=O)c1ccc(Cl)cc1)OCCCC[C@H](C)O2,-,-,-,-,-
Cc1ccc(-n2cccc2/C=C2/C(=N)N3C(=NC2=O)SN=C3S(C)(=O)=O)cc1,.,.,.,-,.
CCN1CCN(CC(=O)N2N=C(c3cccs3)CC2c2ccc(OC)c(OC)c2)C(=O)C1=O (configuration not stated),-,-,-,-,-
O=C(CSc1nc2ccccc2c(=O)n1-c1ccc(SC(F)F)cc1)Nc1ccc(N2CCOCC2)cc1,43,-,-,-,-
O=C(C[C@H]1CC[C@@H]2[C@H](COC[C@H](O)CN2C(=O)c2ccccc2F)O1)NCc1ccc(Cl)cc1,-,-,-,-,-
CCNC(=O)C[C@H]1CC[C@H]2[C@@H](COC[C@@H](O)CN2S(=O)(=O)c2ccc(Oc3ccccc3)cc2)O1,-,-,-,-,-
Cn1c(Cc2ccccc2)nnc1SCc1cc(=O)n2ccsc2n1,-,-,-,.,-
Cc1ccc2cc(CN(Cc3ccccc3)Cc3nnnn3C3CCCC3)c(=O)[nH]c2c1,-,-,-,-,-

# Compound activity: PubChem BioAssay, Broad Institute
